From PubChem BioAssay
This is a sample that favours compounds with a hit; in the whole collection about 4.1% have one here.
MEKK2wt PB1 HTS = modulators of MEK5 binding to wildtype MEKK2, primary screen, biochemical, multiplex bead flow cytometry, Alexa488-MEK5; Mitogen-activated protein kinase kinase kinase 2 (Homo sapiens), Q9Y2U5; Alexa488-MEK5 binding to MEKK2 WT; actives lie on both sides; binding response (% of control), % at 10 µM; 290,000 tested, 1.1% active; AID 1531, 2009; in the data active = binding response below about 67% or above about 130%
MEKK3 PB1 HTS = modulators of MEKK3-MEK5 PB1 binding, primary screen, biochemical, wildtype MEKK3, multiplex bead flow cytometry, Alexa488-MEK5; Mitogen-activated protein kinase kinase kinase 3 (Homo sapiens), Q99759; bead-based flow cytometry, Alexa488-MEK5 binding to MEKK3; actives lie on both sides; 0 = blocked by unlabeled MEK5, 100 = vehicle; binding response (% of control), % at 10 µM; 290,000 tested, 1.4% active; AID 1529, 2009;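 active = binding response more than 3 SD above or below the average of its plate-row segment, actives on both sides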;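 also: Alexa488 bead fluorescence after subtracting the streptavidin-only scavenger bead signal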
Target sequence (Q99759 whole entry, looked up): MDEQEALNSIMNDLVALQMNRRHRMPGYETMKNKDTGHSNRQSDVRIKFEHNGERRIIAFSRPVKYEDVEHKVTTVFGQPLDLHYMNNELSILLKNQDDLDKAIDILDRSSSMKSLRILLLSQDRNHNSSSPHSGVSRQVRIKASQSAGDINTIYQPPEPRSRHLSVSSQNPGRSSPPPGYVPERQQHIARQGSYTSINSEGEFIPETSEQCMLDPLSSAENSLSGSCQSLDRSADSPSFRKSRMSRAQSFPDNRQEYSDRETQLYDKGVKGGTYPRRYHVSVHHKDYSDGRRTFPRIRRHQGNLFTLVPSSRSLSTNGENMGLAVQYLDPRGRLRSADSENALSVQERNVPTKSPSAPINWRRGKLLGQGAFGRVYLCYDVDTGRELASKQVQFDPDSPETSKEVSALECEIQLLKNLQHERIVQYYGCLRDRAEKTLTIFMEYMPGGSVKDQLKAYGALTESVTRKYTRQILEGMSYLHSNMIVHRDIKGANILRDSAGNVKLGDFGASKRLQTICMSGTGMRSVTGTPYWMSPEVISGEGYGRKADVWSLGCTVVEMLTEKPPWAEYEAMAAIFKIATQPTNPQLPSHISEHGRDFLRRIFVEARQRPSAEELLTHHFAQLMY
MEKK2 mut-MEK5 = MEK5 binding signal on mutant MEKK2 PB1, primary screen, biochemical, multiplex bead flow cytometry, Alexa488-MEK5; Alexa488-MEK5 binding to MEKK2 mutant; percent response, % at 10 µM; AID 1530, 2009; 290,000 tested, 0.35% active; in the data active = percent response above about 24%, passing the limit was not always enough
SUMO Mot1 rescue = yeast Mot1-301 growth rescue at high temperature, primary screen, SUMOylation pathway inhibitor project, S. cerevisiae, ATP luminescence, 38.5C; S. cerevisiae Mot1-301 growth rescue; percent above DMSO median, 100 means doubled; growth rescue, % at 18.8 µM; 320,000 tested, 1% active; AID 2716, 2010;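 active = every valid replicate shows activation above 250% relative to neutral control wells; inactive = the rest, any valid replicate at or below 250%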;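 also: OY570 slx delta 5 strain wells were the positive control but not used for scaling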
CHT allo act = CHT positive allosteric modulators, primary screen, cell-based, membrane potential dye, choline EC20. High affinity choline transporter 1 (Homo sapiens), Q9GZV3. CHT-expressing cells; active compounds read high; LV-AA mutant CHT in HEK293 cells. B-score at 10 µM. 310,000 tested, 0.49% active;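 active = initial fluorescence not abnormally high and integrated response B-score, plate-corrected, over 3 SD above library mean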
CHT inh = inhibitors of human choline transporter CHT | High affinity choline transporter 1 (Homo sapiens), Q9GZV3 | CHT-expressing cells, membrane potential dye, choline response; active compounds read low | B-score at 10 µM | 310,000 tested, 0.86% active | AID 488975, 2010;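 active = B-score over 3 SD under the library average, and starting fluorescence ratio not unusually high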;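 also: choline stimulus applied at its EC90 after an EC20 pre-addition; B-score computed on integrated fluorescence ratio after choline addition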
MEKK2wt confirm = modulators of MEK5 binding to wildtype MEKK2, confirmation, biochemical, single concentration, multiplex bead flow cytometry; shares compounds with MEKK3 PB1 HTS; Alexa488-MEK5 binding to MEKK2 WT; actives lie on both sides; binding response (% of control), % at 10 µM; 5,900 tested, 2.4% active; in the data active = binding response below about 16% or above about 210%; inactive = in between
MEKK2mut confirm = mutant MEKK2 PB1-MEK5 binding signal retest – biochemical, single concentration, multiplex bead flow cytometry, confirmation. shares compounds with MEKK3 PB1 HTS. Alexa488-MEK5 binding to MEKK2 mutant. percent response, % at 10 µM. 5,900 tested, 2% active. AID 1893, 2009; in the data active = percent response mostly above about 71%, no sharp cut-off; inactive = mostly below about 38%;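 also: higher means compound restores mutant binding toward wildtype level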
MEKK3 confirm = MEKK3 wild-type PB1 binding to MEK5, inhibitors, confirmation, biochemical, bead multiplex flow cytometry, single concentration, wildtype; shares compounds with MEKK3 PB1 HTS; Alexa488-MEK5 binding to MEKK3; active compounds read low; binding response (% of control), % at 10 µM; 5,900 tested, 1.8% active; AID 1894, 2009;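 active = binding response below 72% of control, or above a set upper limit, though filed actives all read lower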;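 also: 100% = DMSO only wells and 0% = binding blocked by excess unlabeled MEK5; lower values mean stronger disruption of MEK5 binding to MEKK3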
* = called active by the depositor; i = inactive; nt = no result given; [ ] = another dose, or the depositor's remark.

SMILES	MEKK2wt PB1 HTS	MEKK3 PB1 HTS	MEKK2 mut-MEK5	SUMO Mot1 rescue	CHT allo act	CHT inh	MEKK2wt confirm	MEKK2mut confirm	MEKK3 confirm
CCOC(=O)c1c(C)n(C)c2ccc(OC(=O)c3ccc([N+](=O)[O-])cc3)cc12	103	138*	-1	-24	i	i	102	3	103
CCc1cccc(NC(=O)C2CCCN2S(=O)(=O)c2ccc3c(c2)n(C)c(=O)c(=O)n3C)c1 (centres undefined)	70	71*[inhibitor]	-15	-22	i	i	127	20	108
O=c1c(Cl)c(Cl)cnn1-c1ccccc1	108	133*	1	nt	nt	nt	103	3	100
Cc1cc(N2CCN(c3ccccn3)CC2)n2cc(-c3ccccc3)nc2n1	94	96	-8	-17	i	i	nt	nt	nt
OC(COC(c1ccc(Cl)cc1)c1ccc(Cl)cc1)CN1CCc2ccccc2C1 (centres undefined)	164*	110	14	-43	i	i	203	63	113
Cc1ccc(OCc2cc(C(=O)N3CC4C[C@@H]5CC3C[C@H](C4)C5)no2)cc1C	105	105	5	28	i	i	nt	nt	nt
O=C(C[n+]1ccc(CCSc2ccc(F)cc2)cc1)c1ccccc1	61*	93	249*	-43	i	i	149	27	101
O=C(Nc1nc(-c2ccccc2)c(C(=O)c2ccccc2)s1)c1ccc(S(=O)(=O)N2CCCC2)cc1	102	135*	0	-6	i	i	100	-9	101
COc1ccc(C=O)cc1Oc1nc(Cl)ncc1F	103	103	-2	-3	i	i	nt	nt	nt
COC(=O)CCCC1=CC2=CC(=O)C(C)(OC(=O)c3cccs3)C(=O)C2=CN1C1CC1 (centres undefined)	142*	122	4	1	i	i	100	-2	103
CCCCN(C)CCNC(=O)CCn1nc(-c2ccc(C)cc2)ccc1=O	105	103	6	2	i	i	nt	nt	nt
O=C(Nc1ccccc1C(=O)Nc1ccccn1)c1cc(F)c(F)cc1Cl	100	98	4	-15	i	i	nt	nt	nt
CCOC(=O)COc1ccc(C(=O)Nc2cccc(Cl)c2C)cc1	100	96	0	6	i	i	nt	nt	nt
Cc1c(C(=O)C(=O)N2CCN(C)CC2)c2ccccc2n1C	113	117	1	47	i	i	nt	nt	nt
CCOC(=O)N1CCN(c2cc(N3CCOCC3)c(F)cc2[N+](=O)[O-])CC1	104	102	2	-26	i	i	nt	nt	nt
Cc1ccc(S(=O)(=O)Nc2ccccc2C(=O)Nc2nc(-c3ccc(F)cc3)cs2)cc1	89	100	-5	7	i	i	nt	nt	nt
CCOc1ccc2nc(N(CCN(C)C)C(=O)c3ccc4c(c3)CCCC4)sc2c1	152*	107	25*	-7	i	i	147	23	103
COc1cc(/C=C(\C#N)C(=O)Nc2ccccc2C(=O)O)cc(Cl)c1OC	56	43*[inhibitor]	-17	7	i	i	106	6	106
CCCCN(C(=O)COC(=O)CSc1ccc([N+](=O)[O-])cc1)c1c(N)n(CCC)c(=O)[nH]c1=O	nt	nt	nt	41	i	i	nt	nt	nt
CCN(CC)CCC(c1ccc(N(C)C)cc1)c1c(OC)cc(OC)c2c(-c3ccccc3)cc(=O)oc12 (centres undefined)	178*	111	25*	12	i	i	144	22	103
CCc1ccc(OCc2ccc(C(=O)OC)o2)cc1	103	100	1	-15	i	i	nt	nt	nt
O=C(CCC(=O)Nc1ccc(Cl)cc1Cl)NNC(=O)[C@@H]1CCCC[C@@H]1C(=O)O	1.0*[inhibitor]	1.0*[inhibitor]	-21	5	i	i	93	-8	95
O=C(c1cc(Br)c[nH]1)N1CCSCC1	100	101	-4	1	i	i	nt	nt	nt
CC(C)N1CCc2c(sc(NC(=S)NC(=O)c3ccccc3)c2C#N)C1	87	89	0	-16	i	i	nt	nt	nt
CC(C(=O)NCCc1ccc(F)cc1)N1CCN(Cc2ccccc2)CC1 (centres undefined)	104	104	7	22	i	i	nt	nt	nt
SMILES	MEKK2wt PB1 HTS	MEKK3 PB1 HTS	MEKK2 mut-MEK5	SUMO Mot1 rescue	CHT allo act	CHT inh	MEKK2wt confirm	MEKK2mut confirm	MEKK3 confirm
NC1=NC[C@@H](Cc2ccc(O)cc2)N1CCCCC1CCCCC1	134*	106	12	57	i	i	121	8	102
CCN(Cc1ccccc1)C(c1ccncc1)c1nnnn1C(C)(C)C (centres undefined)	99	96	1	123	i	i	nt	nt	nt
Cc1cccc2sc(N(CCN(C)C)C(=O)/C=C/c3cccs3)nc12	128	103	31	-2	i	i	nt	nt	nt
Cc1cc(N/N=C/c2ccccc2Br)nc2ccccc12	144*	99	22	-4	i	i	136	13	104
O=C1c2ccccc2C(=O)C12OC2c1cccc2ccccc12 (centres undefined)	107	157*	1	1	i	i	103	2	103
CCOC(=O)c1c(C)[nH]c(O)c1C=Nc1ccc(C(F)(F)F)cc1	119	132*	6	27	i	i	98	-1	100
Cn1c(SCC(=O)Nc2cccnc2Cl)nc2ccccc21	nt	nt	nt	47	nt	nt	nt	nt	nt
CCOC(=O)c1c(S(=O)(=O)N2CCCCC2C)c(C)n(C)c1C (centres undefined)	100	99	-1	0	i	i	nt	nt	nt
O=C(NC1CCCC1)c1ccc2c(c1)N(Cc1ccccc1)CCS2	100	99	-2	2	i	i	nt	nt	nt
O=C(NC1CCCCC1)c1cc([N+](=O)[O-])[nH]n1	97	102	-2	-16	i	i	nt	nt	nt
